A selection: hits, their analogues and other compounds. The true share with any hit is near 2.3%.
VDR inh: Inhibitors of the vitamin D receptor (VDR): qHTS | Vitamin D3 receptor (Homo sapiens), P11473 | VDR-SRC2-3 peptide fluorescence polarization, 2 h | Potency, µM, for the others: max response, negative = inhibition, actives largely listed as inhibitors | 400,000 compounds, 0.93% hits | AID 504847, 2011; note: potency is the fitted concentration of half-maximal effect; % is set by controls: 0 for no effect and ±100 for the full control effect
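Compounds are added to VDR with labelled SRC2-3 coactivator peptide and held 2 h at room temperature. Inhibition of the VDR–peptide interaction is then read as a change in fluorescence polarization.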
GoLoco inh red: qHTS Assay for Inhibitors of RGS12 GoLoco Motif Activity (Red Fluorophore); Gai1:RGS12 GoLoco peptide FP, rhodamine, 10 min; Guanine nucleotide-binding protein G(i) subunit alpha-1 (Homo sapiens), P63096; AID 880, 2007; Potency, µM (doses to about 61.6 µM), without a hit: at the top dose activity, negative = inhibition, most hits filed as inhibitors; 230,000 compounds, 0.44% hits; active = well fitted inhibition curve with a large enough effect, not every such curve was filed as active; inactive = no such curve, though single readings can be large or run the other way; note: potency is the fitted concentration of half-maximal effect; % is set by controls: 0 for no effect and ±100 for the full control effect; nearly all actives have a fitted effect of over 30% in size
Target sequence (P63096 whole entry, looked up): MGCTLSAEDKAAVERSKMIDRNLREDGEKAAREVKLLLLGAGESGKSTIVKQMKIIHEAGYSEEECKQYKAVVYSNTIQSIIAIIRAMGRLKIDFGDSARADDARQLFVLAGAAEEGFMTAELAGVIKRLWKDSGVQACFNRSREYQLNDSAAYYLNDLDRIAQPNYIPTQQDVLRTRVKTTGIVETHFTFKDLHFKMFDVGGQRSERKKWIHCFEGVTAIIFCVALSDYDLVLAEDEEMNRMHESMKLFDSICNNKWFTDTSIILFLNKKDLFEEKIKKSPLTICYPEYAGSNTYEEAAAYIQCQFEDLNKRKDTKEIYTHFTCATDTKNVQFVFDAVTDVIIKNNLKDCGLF
HTT aggregate: qHTS Multiplex Assay to Identify Dual Action Probes in a Cell Model of Huntington: Aggregate Formation (GFP); PC12 HttQ103-GFP aggregates, Acumen cytometry, 40 h; Potency, µM (top dose mostly 46.1 µM), for the others: at the top dose activity change, negative = inhibition, actives largely listed as inhibitors; 220,000 compounds, 1.1% hits; AID 1688, 2009; note: potency is the fitted concentration of half-maximal effect; % is set by controls: 0 for no effect and ±100 for the full control effect; nearly all actives have a fitted effect of over 60% in size
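Read-out: GFP aggregate count by laser scanning cytometer (488 nm excitation, 500-530 nm emission, 1–25 µm objects >6 SD above background). Cells: PC12, inducible HTTex1-Q103-GFP, 100 nM tebufenozide; compounds titrated.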
Coupling enz: qHTS Assay for Inhibitors of Fructose-1,6-bisphosphate Aldolase from Giardia Lamblia: Coupling assay counterscreen | coupling enzyme system counterscreen, AmpLite Red fluorescence | activity change, negative = inhibition, % at 58.2 µM, hits read low | 290,000 compounds, 0.67% hits; in the data active = activity change below about -30%; note: % is set by controls: 0 for no effect and ±100 for the full control effect
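Activity here indicates interference with the coupling reaction, not aldolase inhibition. Compounds at 57.5 uM final met coupling enzymes for 10 min at RT; substrate and AmpLite Red detection followed, with a 525/598 nm fluorescence read after 20 min.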
HTT ATP protect: qHTS Multiplex Assay to Identify Dual Action Probes in a Cell Model of Huntington: Cytoprotection (ATP) | PC12 HTT-Q103 induced, cytoprotection, ATP luminescence, 40 h | 230,000 compounds, 0.14% hits | Potency, µM (highest dose often 56.4 µM), for inactives: cytoprotection (ATP increase), usual class: activators; note: potency is the fitted concentration of half-maximal effect; % of control where 0% means no effect; nearly all actives have a fitted effect of over 45% in size
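Readout: ATPlite luminescence (ATP level). Model: stable PC12, inducible Htt exon1 Q103-GFP. Inducer: tebufenozide, 100 nM final. Compounds: dose series. No G418 in medium.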
KDM4E inh: qHTS Assay for Inhibitors of Human Jumonji Domain Containing 2E (JMJD2E); JMJD2E catalytic domain, FDH-coupled NADH fluorescence (FDH is formaldehyde dehydrogenase); Potency, µM (doses to about 57.1 µM), inactives show top-dose activity change, negative = inhibition, actives largely listed as inhibitors; Lysine-specific demethylase 4E (Homo sapiens), B2RXH2; 230,000 compounds, 1.6% hits; active = well fitted inhibition curve with a large enough effect, not every such curve was filed as active; inconclusive = small, poorly fitted or top-dose-only effect, or another doubt; inactive = no such curve, though single readings can be large or run the other way;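 note: potency is the fitted concentration of half-maximal effect; 0% = wells with enzyme and -100% = buffer wells without enzyme; nearly all actives have a fitted effect of over 50% in size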
Numbers without * were called inactive; ? = inconclusive; · = not tested or not shown; ! = not active in a repeat; [ ] = remark or other dose. Unless noted, calls come from the whole dose curve; as a rule, active = well fitted curve in the direction sought with a large enough effect; inconclusive = small, poorly fitted or top-dose-only effect, or another doubt; inactive = no such curve, though single readings can be large; an effect the other way counts as inactive or inconclusive.

SMILES	VDR inh	GoLoco inh red	HTT aggregate	Coupling enz	HTT ATP protect	KDM4E inh
O=C(Nc1ccc(F)cc1)c1cc2ccccc2o1	-7%	·	·	-8	·	·
CC(C)CC1COC(=O)N1 (stereo unspecified)	-12%	·	·	1	·	·
Cc1c(O)c2ccccc2oc1=O	2%	12%	-5%[9.22 µM]	-3	10%[10 µM]	?
CCC1=NN2C(=N)/C(=C/c3ccc(OS(=O)(=O)c4ccccc4)cc3)C(=O)N=C2S1	?	·	·	8	·	·
Cc1ccc(CN2CCSc3ccc(C(=O)N4CCN(c5ncccn5)CC4)cc32)cc1	3%	4%	16µM*	-3	-61%	?
CCCCCC(=O)N(O)C1CC(=O)N(c2ccccc2)C1=O (stereo unspecified)	20µM*	-16%	?	6	-40%	-6%
Cc1nc(Nc2ccc(Cl)c(Cl)c2)sc1C(=O)Nc1ccccc1	?	-2%	25µM*	0	1%[10 µM]	?
Cc1cc(=O)oc2cc(NC(=O)C(CCCCN)NC(=O)C(CC3CCCCC3)NC(=O)OCC3c4ccccc4-c4ccccc43)ccc12 (stereo unspecified)	-14%	·	·	2	·	·
CN(C)c1nc(-c2cn(CCC#N)c3ccccc23)cs1	-19%	·	·	-4	·	·
O=C(/C=C/c1ccc([N+](=O)[O-])cc1)c1ccccc(=O)c1O	25µM*	·	·	·	·	·
CSc1ccc2c(c1)[C@H](N1CCN(C)CC1)Cc1ccccc1S2	?	37%	·	2	-33%[1.9 µM]	-3%
CCCc1c(C)c2cccc(C)c2[nH]c1=O	3%	-8%	-11%	0	1%	-7%
COc1ccc(CC(=O)Nc2cccc(-c3nnc(-c4ccc(C)cc4)o3)c2)cc1OC	-3%	-10%	-17%	-1	6%[1.9 µM]	-3%
Cc1ccc(C(=O)/C=C/NNC(=O)c2ccccc2O)cc1	?	·	·	-3	·	·
CC1=NC(=O)C(N=Nc2cccc(O)c2)N1c1ccccc1 (stereo unspecified)	0%	16µM*	7%	-2	-30%	-9%
CC(=O)N1c2ccccc2C(=O)C1N1CCN(c2cccc(C)c2C)CC1 (stereo unspecified)	15%	·	·	·	·	·
O=C(CSc1nc2ccccc2nc1Cc1ccc(Cl)cc1)N1CCN(c2ccccc2F)CC1	15%	·	·	·	·	·
O=C(Nc1sc2c(c1C(=O)O)CCCCC2)c1ccccc1	?	-17%	10%[9.22 µM]	-38*	-39%[10 µM]	3%
CCN(CCCCCN(C)C)Cc1cc2ccccc2o1	-2%	-16%	5%	-10	19%[10 µM]	7%
O=C(NNc1c2ccccc2nc2ccccc12)c1ccc(O)cc1O	8%	75%	10µM*	-1	-87%	?
Cc1ccc(C(=O)c2coc3cc([N+](=O)[O-])c(O)c([N+](=O)[O-])c23)cc1	-19%	-21%	2%	-35*	6%[1.9 µM]	-2%
CSC(=Nc1ccc(Cl)cc1)N[n+]1ccccc1	0%	7.1µM*	2%	-3	·	-1%
Cc1ccc(/C=C2\SC(=S)N(C(Cc3ccccc3)C(=O)O)C2=O)cc1 (stereo unspecified)	50µM*	0%	13%	1	-9%[10 µM]	-3%
COC(=O)c1c[nH]n2c(=O)c(Cl)c(C)nc12	-8%	7%	-2%	-3	·	-27%
O=C1/C(=C/c2ccccc2[N+](=O)[O-])COc2ccccc21	22µM*	1%	?	-3	?	8%

Compound activity: PubChem BioAssay, National Center for Advancing Translational Sciences (NCATS)
